Source: PubChem (several laboratories)
This is a sample that favours compounds with a hit; in the whole collection about 3.9% have one here.
BH1578 lux ind = induces V. cholerae light production without autoinducers | V. cholerae BH1578 lux reporter, luminescence, 6 h | activation, % at 18.7 µM | 350,000 tested, 0.16% active; in the data active = activation mostly above about 9.7%, no sharp cut-off
CCHF vOTU inh = blocks the CCHF virus ovarian tumor domain protease; CCHFV vOTU protease, Pep-AMC fluorescence; inhibition, % at 11.5 µM; 370,000 tested, 0.55% active; AID 651958
GDH-TPI counter = inhibits GDH-TPI coupling enzymes, artifact for Mtb FBA screen; inhibition, % at 4.8 µM; 360,000 tested, 1.2% active; GDH-TPI coupled enzyme counterscreen, NADH absorbance
Mtb FBA inh = inhibitors of M. tuberculosis fructose-bisphosphate aldolase; P9WQA3; purified M. tuberculosis FBA, fluorescence read-out; inhibition, % at 1 µM; 360,000 tested, 2.3% active; in the data active = inhibition above about 27%
Target sequence (P9WQA3 whole entry, looked up): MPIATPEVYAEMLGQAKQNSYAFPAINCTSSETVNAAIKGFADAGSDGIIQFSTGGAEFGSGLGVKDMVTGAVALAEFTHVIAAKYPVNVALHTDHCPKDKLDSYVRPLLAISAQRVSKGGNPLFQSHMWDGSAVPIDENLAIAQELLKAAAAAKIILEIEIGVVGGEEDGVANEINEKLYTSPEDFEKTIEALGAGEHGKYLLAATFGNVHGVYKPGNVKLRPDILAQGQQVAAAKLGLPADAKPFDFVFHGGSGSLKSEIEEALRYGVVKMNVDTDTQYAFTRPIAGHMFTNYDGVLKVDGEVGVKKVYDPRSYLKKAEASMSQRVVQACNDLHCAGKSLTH
Of the large screens only hits and unclear results are named; the others gave an inactive call. Cut-off read from the data, not from the text of the source, unless noted: active = inhibition above about 30%; inactive = the rest.

CC(C)c1ccc(NC(=S)N2CCCC2)cc1	none
CCCC(=O)Nc1ccc(-c2nc3cc(C)c(C)cc3o2)c(O)c1	none
COc1cccc(/C=C/c2nc(C#N)c(NCC(C)C)o2)c1	Mtb FBA inh active
O=C(CN1C(=O)c2ccccc2C1=O)N(CCO)Cc1ccccc1	none
Oc1c(Br)cc(/C=N/n2c(-c3ccccc3)n[nH]c2=S)c(O)c1Br	GDH-TPI counter 36.1 (no result: CCHF vOTU inh)
CC(/C=C1\SC(=S)N(CCC(=O)Nc2ccc(O)cc2)C1=O)=C\c1ccccc1	none
Cc1ccc(S(=O)(=O)/N=C/c2ccc(N(C)C)cc2)cc1	GDH-TPI counter 35.0
Cn1cnnc1Sc1ccc(/C=C/C(=O)c2ccc(O)cc2)cc1[N+](=O)[O-]	GDH-TPI counter 37
O=C(NCc1ccc2c(c1)OCO2)Nc1ccc2ccccc2c1	none
Cn1c2ccccc2c2ncn(Cc3ccc(F)cc3)c(=O)c21	none
Cc1cc(=O)oc2cc(OC(=O)c3ccco3)ccc12	Mtb FBA inh 194 (no result: BH1578 lux ind)
CCOC(=O)c1c2c3c(cccc3[nH]c1=O)C(=O)c1ccccc1-2	none
CC(O)c1ccc(Oc2cnccn2)cc1 (centres undefined)	Mtb FBA inh 190.2
Cc1cccc2nc(=S)n(C(=O)c3ccco3)n12	none
Cc1ccnc2nc(C(=O)Nc3nc4ccccc4s3)nn12	GDH-TPI counter 41.1
COC12c3ccccc3-c3ccccc3C1C(C(=O)O)C2C(=O)O (centres undefined)	none (no result: BH1578 lux ind, GDH-TPI counter)
CC(C)CNC(=O)c1c(N)n(Cc2ccco2)c2nc3ccccc3nc12	Mtb FBA inh 55
O=C(N/N=C\C=C\c1ccc2c(c1)OCO2)c1ccc(F)cc1	none
Cc1csc(NC(=O)/C=C/c2ccco2)n1	GDH-TPI counter 33
COc1ccccc1CNc1nc(Nc2ccccc2OC)c2sccc2n1	none (no result: CCHF vOTU inh)
CC(NC(=O)c1ccco1)c1nc(-c2ccc(C(C)(C)C)cc2)no1 (centres undefined)	none
COc1ccc(N2CCN(C(=S)NCc3ccccc3)CC2)cc1	none
CCOC(=O)Nc1ccc(C(=O)Oc2ccccc2)c(O)c1	none
COc1ccc(/C=C/C(=O)NC(=S)NNC(=O)c2ccco2)cc1	GDH-TPI counter 41
CCOC(=O)c1cc(-c2ccc(C#N)cc2)nc2c1c(C)nn2CCC#N	none
N#Cc1cc2cc3c(cc2nc1Cl)OCCO3	none
Cc1cc(OCC(=O)O)c2c3c(c(=O)oc2c1)CCCC3	Mtb FBA inh 185.3
CCN(CC)S(=O)(=O)c1ccc(N2CCOCC2)c(NC(=O)Cc2cccc3ccccc23)c1	none
O=C(CCc1ccc(O)cc1)c1c(O)cc(O)cc1O[C@@H]1O[C@H](CO)[C@@H](O)[C@H](O)[C@H]1O	GDH-TPI counter 33.3
CC1(c2ccccc2)NC(=O)N(CC(=O)Nc2ccc3c(c2)CCC3)C1=O (centres undefined)	none
CN(C(=O)NC(=O)C1=C(N2CCOCC2)/C(=C/c2ccccc2)CC1)S(C)(=O)=O	Mtb FBA inh 113.9
CCOC(=O)c1[nH]c2ccc(OC)cc2c1NC(=O)C(C)N1CCSCC1 (centres undefined)	none (no result: BH1578 lux ind, GDH-TPI counter, Mtb FBA inh)
CCCCc1cc(=O)oc2c(CN3CCCC3)c(O)c(Cl)cc12	Mtb FBA inh active
COc1cc(C=NNC(=O)c2ccccc2NS(=O)(=O)c2cccs2)cc(OC)c1O	none
COc1ccc(C2CC(c3ccccc3C(F)(F)F)=NN2c2ccc(S(N)(=O)=O)cc2)cc1 (centres undefined)	Mtb FBA inh active
COc1ccc(NC(=O)C[C@@H]2C(=O)N(Cc3ccccc3)CC2(C)C)cc1	none
COc1ccc2nc(NC(=O)c3ccc(NS(=O)(=O)c4cccs4)cc3)sc2c1	GDH-TPI counter 39.5
Cc1cccc(Nc2nc(N)c([N+](=O)[O-])c(N3CCN(C)CC3)n2)c1	GDH-TPI counter 33
O=c1c(O[C@@H]2O[C@H](CO)[C@@H](O)[C@H](O)[C@H]2O)c(-c2ccc(O)cc2)oc2cc(O)cc(O)c12	GDH-TPI counter 37.2 (no result: CCHF vOTU inh)
Cc1ccc(C(=O)N/N=C\C=C\c2ccc(Br)cc2)cn1	GDH-TPI counter 35.3
COc1ccc(-c2nc3ccc(C)cn3c2NCc2ccccc2)cc1SC1CCCCC1	none (no result: CCHF vOTU inh)
COc1ccc(/C=C2\SC(=O)N(CCn3cnnn3)C2=O)cc1	GDH-TPI counter 38
CCOc1ccc(-c2cc(C(=O)Nc3cc(OC)c(OC)c(OC)c3)[nH]n2)c(C)c1	none
CN(CC(=O)Nc1ccccc1Cl)C(=O)C1CCN(S(=O)(=O)c2ccc3c(c2)OCCO3)CC1	none
CNc1ccccc1C(=O)OCC(C)=O	Mtb FBA inh 62.5 (no result: CCHF vOTU inh)
CC1=[N+](C)c2c(ccc3cccnc23)C1(C)C	CCHF vOTU inh 30.7
COc1cccc(-n2sc3c(c2=S)-c2cc(OC)ccc2NC3(C)C)c1	none
O=Cc1ccc(N2CCCC2)c(F)c1	none
Cc1c(/C=N/Nc2ccc(F)cc2)c(O)n(C)c(=O)c1C#N	GDH-TPI counter 33
CCOC(=O)Nc1ccc2c(COC(=O)C(NS(=O)(=O)c3ccc(Cl)cc3)C(C)O)cc(=O)oc2c1 (centres undefined)	Mtb FBA inh active
CCc1ccc(NC(=O)NCC2CCN(c3ccc(OC)cc3)C2)cc1 (centres undefined)	none
O=c1cnnc(Nc2cccc(F)c2)[nH]1	none
CCOC(=O)/C(=N/Nc1ccc(C)cc1)S(=O)(=O)c1ccc(Cl)cc1	none
COc1ccc(N/C=C2\CCOC2=O)cc1	GDH-TPI counter 56.2
COc1ccc(C(=O)Nc2cccc(/C=C/c3nc4ccccc4c(=O)[nH]3)c2)cc1	GDH-TPI counter 39
Cc1ccc(CNc2nc(N)c([N+](=O)[O-])c(NCCO)n2)cc1	GDH-TPI counter 52.4
CCc1ccc(/C=C2\CN(CC)Cc3c2nc2ccccc2c3C(=O)O)cc1	GDH-TPI counter 43.6
Cc1ccc(CNC(=O)CSCc2cccc(F)c2)cc1	none
CCC(C(=O)Nc1cccc(C(=O)O)c1C)c1ccccc1 (centres undefined)	Mtb FBA inh 143
Cc1ccc(C(=O)N/N=C\c2ccc[nH]2)cn1	GDH-TPI counter 47.0
Cc1ccccc1-n1c(O)c(C=NC2CCS(=O)(=O)C2)c2ccccc2c1=O (centres undefined)	none
O=C(Nc1ccccc1)c1ccc2nc(-c3ccco3)c(-c3ccco3)nc2c1	CCHF vOTU inh 48.0
Cc1cc(C)n2nc(S(=O)(=O)NC(C)(C)C)nc2n1	none
Cc1ccc(SC(C)c2nc(-c3ccccc3)no2)cc1 (centres undefined)	none
COc1ccc(C2CC(c3ccc(C(F)(F)F)cc3)=NN2c2ccc(S(N)(=O)=O)cc2)cc1 (centres undefined)	Mtb FBA inh 155
O=C(NNC(=S)Nc1cccc2ccccc12)c1cccc(Br)c1	GDH-TPI counter 35
COc1cccc(NC(=O)c2oc3ccccc3c2NC(=O)c2ccc3c(c2)OCO3)c1	GDH-TPI counter 35.7
Cc1cccc(-c2nnc(NC(=O)c3ccco3)s2)c1	GDH-TPI counter 34.3
COCC(=O)N(C)C[C@H]1N[C@@](C)(C(=O)OC)[C@H]2C(=O)N(C)C(=O)[C@@H]12	none
COc1cc(C(=O)NCC(=O)N/N=C/c2ccc(-c3cccc([N+](=O)[O-])c3)o2)cc(OC)c1OC	GDH-TPI counter 38
O=C1OCCN1C(=O)[C@H]1[C@H](c2ccccc2)C(c2ccc(F)cc2)=NN1c1ccc(Br)cc1	Mtb FBA inh 35
COc1ccc(Cn2c(=N)c(C(=O)NCC3CCCO3)cc3c(=O)n4ccccc4nc32)cc1 (centres undefined)	none
